# Screening data: PubChem BioAssay, several laboratories
# CatB mixtures – human cathepsin B inhibition by mixtures; P07858; Purified cathepsin B, AMC dipeptide fluorescence, compound mixtures; inhibition, %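 (ten-compound pools at 5 µM per compound and 50 µM total)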; hit rate 0.06% among 62,000; AID 488; in the data active = inhibition above about 22%, passing the limit was not always enough;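 note: 0% = enzyme without compound and 100% = no enzyme blank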
# HER2 expr 66K – lowers expression of human Her2 kinase; HER2 level % of control, % at 10 µM; hit rate 0.69% among 65,000; SKBR-3 HER2 protein level, AlphaScreen, 18-24 h; stronger effect = lower value; AID 645; P04626;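 active = HER2 level under 5% of the carrier-only control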;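 note: 100% = DMSO carrier and 0% = 500 nM PU-H71 HSP90 inhibitor; lower value means stronger loss of Her2 protein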
# Target sequence (P04626 whole entry, looked up): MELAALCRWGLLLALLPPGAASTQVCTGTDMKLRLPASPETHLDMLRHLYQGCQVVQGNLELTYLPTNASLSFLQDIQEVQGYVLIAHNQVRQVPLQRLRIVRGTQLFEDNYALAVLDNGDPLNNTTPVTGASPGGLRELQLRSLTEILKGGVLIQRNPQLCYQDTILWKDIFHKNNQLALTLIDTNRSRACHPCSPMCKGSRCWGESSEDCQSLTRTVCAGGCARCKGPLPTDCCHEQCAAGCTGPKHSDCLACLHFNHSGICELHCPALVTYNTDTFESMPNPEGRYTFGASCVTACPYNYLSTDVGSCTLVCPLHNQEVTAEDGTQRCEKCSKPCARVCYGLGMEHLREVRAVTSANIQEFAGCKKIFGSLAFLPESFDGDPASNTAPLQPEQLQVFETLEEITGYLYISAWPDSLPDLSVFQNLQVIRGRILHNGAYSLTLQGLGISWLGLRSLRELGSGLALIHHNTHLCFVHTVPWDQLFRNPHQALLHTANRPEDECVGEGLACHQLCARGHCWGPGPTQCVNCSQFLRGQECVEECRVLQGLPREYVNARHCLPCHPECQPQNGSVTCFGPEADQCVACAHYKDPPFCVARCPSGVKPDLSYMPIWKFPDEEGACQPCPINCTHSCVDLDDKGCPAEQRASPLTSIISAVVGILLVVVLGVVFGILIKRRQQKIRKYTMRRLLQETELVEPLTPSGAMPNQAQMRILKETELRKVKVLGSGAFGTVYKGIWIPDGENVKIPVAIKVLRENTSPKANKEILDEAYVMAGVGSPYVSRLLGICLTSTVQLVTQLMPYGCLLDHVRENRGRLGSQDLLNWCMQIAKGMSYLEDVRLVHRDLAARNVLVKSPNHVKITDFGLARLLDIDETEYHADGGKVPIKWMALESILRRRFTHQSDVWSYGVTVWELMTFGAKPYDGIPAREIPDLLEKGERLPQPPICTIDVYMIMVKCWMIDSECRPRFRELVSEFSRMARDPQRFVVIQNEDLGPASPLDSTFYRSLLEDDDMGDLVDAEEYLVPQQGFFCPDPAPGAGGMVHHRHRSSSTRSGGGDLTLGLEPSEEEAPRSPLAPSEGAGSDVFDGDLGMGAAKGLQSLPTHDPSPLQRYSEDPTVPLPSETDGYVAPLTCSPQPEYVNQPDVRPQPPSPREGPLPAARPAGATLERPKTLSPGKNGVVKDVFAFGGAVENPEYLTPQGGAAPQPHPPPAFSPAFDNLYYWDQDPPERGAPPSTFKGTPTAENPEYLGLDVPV
# CatS inh – human cathepsin S inhibition; AID 501; hit rate 0.06% among 62,000; recombinant cathepsin S, AMC dipeptide fluorescence, pooled mixtures; inhibition, %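 (tested at 5 µM per compound within 10-compound mixtures)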; in the data active = inhibition above about 32%, passing the limit was not always enough;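 note: 0% = enzyme without compound and 100% = blank without enzyme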
# CatL inh – inhibitors of human cathepsin L | hit rate 0.17% among 58,000 | P07711 | inhibition, %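 (tested at 10 µM)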 | purified cathepsin L, fluorogenic substrate, fluorescence; in the data active = inhibition above about 45%;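 note: 0% = enzyme with no compound and 100% = no enzyme blank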
# SK-BR-3 tox 24h – SK-BR-3 proliferation inhibitors; AID 847; viability, % at 10 µM; SK-BR-3 viability, CellTiter-Glo ATP luminescence, 24 h; stronger effect = lower value; hit rate 0.47% among 41,000;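 active = viability at or below the median of all test compounds minus 3 SD, in both replicates if run twice, cut at about 45% in these data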;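 note: 100% = median untreated cell wells and 0% = median positive control drug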
# CatB inh – inhibitors of human cathepsin B | purified cathepsin B, fluorogenic substrate, fluorescence | inhibition, %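 (tested at 10 µM)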 | hit rate 0.1% among 63,000; in the data active = inhibition above about 21%;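 note: 0% = enzyme with no compound and 100% = no enzyme blank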
# * = called active by the depositor; · = no result shown. Compounds with a hit are over-represented: about 1.1% of the library has one in this group of screens.
SMILES,CatB mixtures,HER2 expr 66K,CatS inh,CatL inh,SK-BR-3 tox 24h,CatB inh
CCC(=Nc1ccc(OC)cc1OC)c1c(O)[nH]c(=O)[nH]c1=O,5,71,2,-3,113,3
O=c1c(C=NCCN2CCNCC2)c(O)n(C2CCCCC2)c(=O)n1C1CCCCC1,·,25,·,29,62,3
C=CCn1c(O)c(C(C)=NCc2cccnc2)c(=O)[nH]c1=O,9,101,16,3,92,-3
Cc1cc(OCc2nn[nH]n2)c2c3c(c(=O)oc2c1)CCCC3,3,110,-2,-4,97,3
C[C@@]1(CO)[C@H](O)CC[C@@]2(C)[C@H]1CC[C@H]1C[C@@H]3C[C@@]12CC[C@]3(O)CO,4,-15*,0,6,126,9
Cc1cccc(C)c1NC1=NCCCS1,6,-9.3*,0,3,·,1
Nc1c(C(=O)NCCc2ccccc2)c2nc3ccccc3nc2n1CCN1CCOCC1,-4,-5.1*,14,-15,2.9*,2
O=C(COc1ccccc1)N1CCN(C2CCCC2)CC1,4,-4.8*,3,6,110,4
CCC(=NCc1ccco1)c1c(O)n(-c2ccccc2)c(=O)[nH]c1=O,4,86,-1,-1,84,-5
CN=C(SCc1cc2c(cc1Cl)OCO2)c1c(O)n(C)c(=O)n(C)c1=O,7,98,-4,4,84,0
Cn1ncnc2c(=O)n(C)c(=O)nc1-2,80*,1.0*,70*,85*,5.5*,83*
N=C(N)c1c(O)n(C2CCCCC2)c(=O)n(C2CCCCC2)c1=O,8,-6.5*,-1,14,2.8*,3
C=CCn1c(O)c(C(C)=NCc2cc(OC)cc(OC)c2)c(=O)[nH]c1=O,6,72,-4,-5,38*,0
Cc1cc(S(=O)(=O)NCc2ccccc2)ccc1OCC(=O)N1CCN(C)CC1,3,98,0,·,100,3
CN(C)C(=O)CSc1nnc([C@@H](N)Cc2ccccc2)o1,-3,81,9,103*,93,1
COc1ccc(CCNC(=O)c2c(N)n(CCN3CCOCC3)c3nc4ccccc4nc23)cc1,5,57,8,-71,120,7
